Assay outcomes as filed in PubChem BioAssay.
Only some compounds are listed: those with a hit (about 3.8% of all), similar ones and a draw of the others.
Yp Topo-I inh = Y. pestis Topo-I inhibition via cleavage products | Y. pestis Topo-I cleavage product accumulation, plate reader | activity, % at 10 µM | hit rate 0.064% among 360,000 | AID 504884; in the data active = activity above about 50%, passing the limit was not always enough
Mtb FBA inh = Mtb fructose-bisphosphate aldolase inhibition | P9WQA3 | purified M. tuberculosis FBA, fluorescence read-out | inhibition, % at 1 µM | hit rate 2.3% among 360,000 | AID 588726;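 note: 0% = vehicle and 100% = reference inhibitor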
Target sequence (P9WQA3 whole entry, looked up): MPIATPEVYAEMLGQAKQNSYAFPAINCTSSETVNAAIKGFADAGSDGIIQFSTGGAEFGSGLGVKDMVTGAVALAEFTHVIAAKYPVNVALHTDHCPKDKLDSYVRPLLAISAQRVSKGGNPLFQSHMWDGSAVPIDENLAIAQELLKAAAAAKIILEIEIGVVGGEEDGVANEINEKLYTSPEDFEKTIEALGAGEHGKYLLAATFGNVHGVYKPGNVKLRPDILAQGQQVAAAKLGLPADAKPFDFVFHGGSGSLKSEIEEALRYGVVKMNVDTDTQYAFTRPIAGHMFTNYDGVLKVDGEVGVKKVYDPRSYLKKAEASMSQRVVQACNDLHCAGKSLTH
PrPC TRFRET = reduces human prion protein on the cell surface. P04156. cell surface PrPC, TR-FRET read-out. inhibition, % at 13.8 µM. hit rate 0.43% among 370,000. AID 720596; in the data active = inhibition above about 24%; note: 0% = median of the test wells and 100% = reference compound wells
Mtb hypoxia rep = inhibitors of hypoxia-regulated fluorescent reporter in Mycobacterium tuberculosis | hit rate 0.1% among 300,000 | fluorescence inhibition, % (concentration not given with the values) | M. tuberculosis hypoxia-regulated fluorescent reporter, fluorescence; in the data active = fluorescence inhibition mostly above about 23%, no sharp cut-off; inactive = mostly below about 17%
PrP UTR inh = inhibition of PrP 5' UTR reporter expression | inhibition, % (concentration not given with the values) | cell-based PrP 5' UTR mRNA reporter, plate reader | hit rate 0.35% among 340,000; in the data active = inhibition above about 52%; note: 0 = median of the neutral control wells
GDH-TPI counter-1 = inhibits GDH-TPI coupling enzymes, artifact for Mtb FBA screen; GDH-TPI coupled enzyme counterscreen, NADH absorbance; inhibition, % at 4.8 µM; hit rate 1.2% among 360,000; AID 588335; in the data active = inhibition above about 30%;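 note: 0% = DMSO wells and 100% = wells lacking the enzyme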
Mtb FBA confirm = Mtb FBA inhibition, confirmed; shares compounds with Mtb FBA inh; purified M. tuberculosis FBA, fluorescence read-out; inhibition, % at 1 µM; hit rate 78% among 5,600; AID 651616;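 note: 0% = vehicle wells and 100% = reference inhibitor wells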
GDH-TPI counter-2 = inhibits GDH-TPI coupling enzymes, flagging Mtb FBA hits; shares compounds with Mtb FBA inh; GDH-TPI coupled enzyme counterscreen, fluorescence; inhibition, % at 1 µM; hit rate 81% among 5,600; AID 652141; in the data active = inhibition above about 10%
GDH-TPI DR = GDH-TPI dose response counter-screen for Mtb FBA; shares compounds with Mtb FBA inh; GDH-TPI coupled enzyme assay, fluorescence, artifact counterscreen; IC50, µM; hit rate 79% among 170; AID 652145; call rule not given here
* marks the source's active call; other numbers are inactive results; · = no result given; + = active, no number. Cut-off read from the data, not from the text of the source, unless noted: active = inhibition above about 27%; inactive = the rest.

SMILES | Yp Topo-I inh | Mtb FBA inh | PrPC TRFRET | Mtb hypoxia rep | PrP UTR inh | GDH-TPI counter-1 | Mtb FBA confirm | GDH-TPI counter-2 | others
COC(=O)Nc1nnc(-c2ccc(OC)cc2)s1 | 2 | 43* | 2 | 0 | -75 | 16 | 58* | 56*
CCN1C(=O)C(=Cc2ccc(C)s2)SC1=Nc1ccc(OC)cc1 | · | · | · | 4 | · | · | · | ·
CC(=NNC(=O)c1ccoc1C)c1cccc2ccccc12 | · | · | · | 18 | · | · | · | ·
O=C(COc1ccccc1)Nc1ccc(-c2nnc(-c3ccco3)o2)cc1 | 1 | 36* | 3 | · | -14 | 3 | 4 | 5
CC(C)c1c(C(=O)NN=C/C=C/c2ccccc2)nnn1-c1nonc1N | · | · | · | 1 | · | · | · | ·
COC(=O)c1ccc(C(=O)OC)c(NC(=O)/C=C/C(=O)O)c1 | 7 | 57* | 2 | 18 | -18 | 0 | 52* | 50*
Cc1cc(N)c2ccccc2n1 | -6 | -4 | -5 | 3 | -18 | -7 | · | ·
COc1ccc(-c2nc(CCl)cs2)cc1OC | 48 | 72* | 2 | 5 | 3 | 6 | 91* | 81*
O=C(NN=Cc1ccc(C(F)(F)F)cc1)c1ccncc1 | · | · | · | 21 | · | · | · | ·
O=C(O)CN(c1ccccn1)S(=O)(=O)c1ccccc1 | -5 | 36* | 0 | · | -13 | 0 | 94* | 87*
CN(CCCNC(=O)c1ccc(C=NO)nc1)CCCN(C)Cc1ccccc1 | · | · | · | 9 | · | · | · | ·
Cc1c(O)ccc2c3c(c(=O)oc12)CCC(C)C3 (stereo unspecified) | -7 | 103* | 3 | · | -18 | 12 | + | +
CC(C)Cn1cc(C(=O)NCCCN2CCCC2=O)c2c3ccccc3n(C)c2c1=O | 8 | 33* | 4 | 3 | -37 | 15 | -5 | -1
N=c1c(C(=O)NC2CCCCC2)cc2c(=O)n3ccccc3nc2n1Cc1ccco1 | 10 | 36* | -23 | 1 | -21 | 5 | 12 | -1 | GDH-TPI DR=>10
CCN1C(=O)C2CCC3C(=NOCC(C)C(OCc4ccccc4)C(C)C)CC(O)C(O)C3C2C1=O (stereo unspecified) | · | · | · | -8 | · | · | · | ·
CCC1=C(OC(=O)N(CC)CC)N2C(=O)OC(=NCC3CC3)[C@]2(Cc2ccccc2)C2C1=CCC1C(=O)N(c3ccccc3)C(=O)C12 (stereo partly specified) | · | · | · | 0 | · | · | · | ·
Cc1ccc(C(=O)NC(=Cc2cccnc2)C(=O)NCc2ccco2)cc1 | · | · | · | 0 | · | · | · | ·
Cc1cc(N2CCOCC2)nc2ccc(NC(=S)NC(C)C)cc12 | 4 | 37* | -6 | 6 | -17 | 8 | 108* | 96*
COc1ccc(O)c(C=c2sc3nc4cc(C)c(C)cc4n3c2=O)c1 | · | · | · | -75 | · | · | · | ·
O=C(NC1CCCN(Cc2ccc(Cl)cc2)C1)c1cnc2ccccn2c1=O (stereo unspecified) | 7 | 55* | 3 | -5 | 5 | 24 | 118* | 82*
S=c1[nH]c(-c2ccccc2)cn1/N=C/c1cccc2ccccc12 | -23 | 33* | 3 | · | -14 | 3 | 15 | -3 | GDH-TPI DR=>10
CC(C)(C)c1ccc(OCc2ccc(C(=O)NN=Cc3ccc(O)c(O)c3)cc2)cc1 | · | · | · | 10 | · | · | · | ·
Cn1ccc(C(=O)NN=Cc2c[nH]c3ccccc23)n1 | · | · | · | -11 | · | · | · | ·
CC(=NNc1nc(-c2ccccc2O)nc2ccccc12)c1ccccc1 | · | · | · | 11 | · | · | · | ·
CCOC(=O)c1c(-c2ccccc2)[nH]c2ccc(O)cc12 | -10 | 40* | 0 | · | -9 | 19 | 55* | 49*
SMILES | Yp Topo-I inh | Mtb FBA inh | PrPC TRFRET | Mtb hypoxia rep | PrP UTR inh | GDH-TPI counter-1 | Mtb FBA confirm | GDH-TPI counter-2 | others
COc1ccc(C(=O)NN(C)c2nc(-c3ccccc3)nnc2C(F)(F)F)cc1 | 5 | 3 | 1 | · | -6 | 6 | · | ·
Cc1ccc(-c2cc(C(F)(F)F)c(C#N)c(SCCC#N)n2)o1 | -4 | 31* | -16 | 9 | -32 | 6 | 159* | 153*
COc1ccc(CC2S/C(=N/N=Cc3ccccc3O)NC2=O)cc1 (stereo unspecified) | · | · | · | 6 | · | · | · | ·
CCN(Cc1ccccc1)C(=O)c1cc2cc(OC)c(OC)cc2[nH]1 | 20 | 12 | -1 | 13 | -26 | -3 | · | ·
O=C(NN=CC1CC=CCC1)c1ccc(Cl)cc1O (stereo unspecified) | · | · | · | 16 | · | · | · | ·
NC(=O)c1cccc2cc3ccccc3cc12 | 2 | 37* | -14 | -1 | -22 | 4 | 9 | 6
O=C(c1ccco1)N1CCN(C(=O)c2cccn3c(=O)c4c5c(sc4nc23)CCCC5)CC1 | 5 | 34* | -6 | -12 | -13 | 28 | 189* | 145*
O=C(c1cc(-c2ccco2)nc2ccccc12)N1CCCC(C(F)(F)F)C1 (stereo unspecified) | 1 | 102* | -6 | 4 | -15 | 2 | + | +
Cc1cccc(NC(=O)C2Cc3ccccc3OC2=NO)c1 (stereo unspecified) | · | · | · | 8 | · | · | · | ·
CCCNC(=O)c1oc2ccc3c(c2c1C)C(O)CC(C)(C)O3 (stereo unspecified) | -1 | 49* | 1 | -6 | 4 | 6 | 3 | 0
Cc1ccc2nc(-c3sc4nc(C)cc(C)c4c3N)[nH]c2c1 | -3 | 30* | -2 | · | -67 | 9 | 112* | 82*
Cc1ccc(-c2cc(-c3ccc(C)cc3)[n+](-c3ccc(C(=O)[O-])cc3)c(-c3ccc(C)cc3)c2)cc1 | 13 | 38* | -21 | · | -1 | 46* | 14 | 7 | GDH-TPI DR=3.8*
CC(=O)Nc1ccc2nc(-c3ccncc3)[nH]c2c1 | -8 | 32* | -4 | 3 | -16 | 12 | + | +
Cc1nnc(SCC(=O)Nc2ccc(C(N)=O)cc2)n1-c1ccccc1 | 2 | -1 | 0 | -3 | -21 | -4 | · | ·
Cc1cc(=O)oc(C)c1C(=O)NCCNC(=O)c1c(C)cc(=O)oc1C | -8 | 4 | -4 | 3 | -14 | -5 | · | ·
C=CCc1cccc(C=NNC(=O)c2ccc3nc[nH]c3c2)c1O | · | · | · | -4 | · | · | · | ·
